Compound activity from PubChem.
Hits are enriched below; roughly 11% of the tested compounds scored in any of these assays.
IMPase Li inh: cell-permeable IMPase inhibitors with lithium potentiation; AID 1457; CHO-M1 cells, IP1 TR-FRET (IP-One), carbachol + lithium; Potency, µM (top dose mostly 59.4 µM), actives largely listed as inhibitors; 210,000 compounds, 0.35% hits; active means well fitted curve in the direction sought with a large enough effect; inconclusive means small, poorly fitted or top-dose-only effect, or another doubt; inactive means no such curve, though single readings can be large; an effect the other way counts as inactive or inconclusive;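 further: IP1 builds up when IMPase is blocked and the TR-FRET signal falls; nearly all actives have a fitted effect of over 50% in size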
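Lithium-sensitised IP1 accumulation assay; M1-expressing CHO cells treated 30 min at 37C with compound. Competitive antibody detection by time-resolved FRET followed a 10 min room-temperature lysis step.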
ALDH1A1 block: inhibitors of human aldehyde dehydrogenase 1A1. P00352. Purified ALDH1A1, NADH fluorescence, propionaldehyde substrate. Potency, µM (highest dose often 75.3 µM), most hits filed as inhibitors. 220,000 compounds, 7.3% hits. AID 1030
ALOX12 inhib: 12-hLO (ALOX12) enzyme inhibition; P18054; purified 12-hLO, xylenol orange hydroperoxide absorbance; Potency, µM (doses to about 57.1 µM), most hits filed as inhibitors; AID 1452; 150,000 compounds, 0.12% hits; active means well fitted curve in the direction sought with a large enough effect; inconclusive means small, poorly fitted or top-dose-only effect, or another doubt; inactive means no such curve, though single readings can be large; an effect the other way counts as inactive or inconclusive; further: nearly all actives have a fitted effect of over 55% in size
Target sequence (P18054 whole entry, looked up): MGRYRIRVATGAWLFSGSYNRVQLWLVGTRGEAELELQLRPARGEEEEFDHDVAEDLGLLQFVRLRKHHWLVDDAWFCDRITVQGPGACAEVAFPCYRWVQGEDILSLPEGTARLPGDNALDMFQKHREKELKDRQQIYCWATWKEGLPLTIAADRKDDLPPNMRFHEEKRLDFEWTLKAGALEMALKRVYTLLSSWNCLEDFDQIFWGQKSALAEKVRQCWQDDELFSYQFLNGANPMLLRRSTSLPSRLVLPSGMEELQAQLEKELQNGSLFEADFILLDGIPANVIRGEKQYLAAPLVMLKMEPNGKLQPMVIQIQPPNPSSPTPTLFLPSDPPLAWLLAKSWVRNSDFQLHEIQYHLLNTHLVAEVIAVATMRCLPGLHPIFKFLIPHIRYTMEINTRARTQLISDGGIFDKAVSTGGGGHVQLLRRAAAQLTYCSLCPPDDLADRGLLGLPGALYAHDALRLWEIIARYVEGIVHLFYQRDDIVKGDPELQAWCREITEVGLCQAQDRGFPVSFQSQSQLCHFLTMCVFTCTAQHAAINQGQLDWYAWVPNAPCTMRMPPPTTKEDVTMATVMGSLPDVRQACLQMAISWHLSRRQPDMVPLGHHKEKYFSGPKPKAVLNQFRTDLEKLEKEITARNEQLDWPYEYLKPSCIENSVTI
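150 nM 12hLO, 25 mM Hepes pH 7.0 + 0.01% Triton X-100; cpd preinc 15 min RT; 40 uM arachidonic acid, 30 min RT; Fe-XO 30 min; A573/A405 ratio as read-out.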
IMPase cell inh: IMPase inhibition in cells | CHO-M1 cells, IP1 accumulation, HTRF TR-FRET ratio | inhibition (IP1 accumulation), % at 46.1 µM | 120,000 tested, under 10 active | AID 901; active means well fitted curve in the direction sought with a large enough effect in the signal ratio, not every such curve was filed as active; inconclusive means small, poorly fitted or top-dose-only effect, or a change in a side signal; inactive means no such curve, though single readings can be large or run the other way; the % refers to the signal ratio;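 further: cells stimulated with carbachol in lithium chloride buffer; higher means more IMPase inhibition seen as more IP1 and lower FRET ratio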
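CHO-M1, 2000 cells/well, cultured 16–30 h; cpd up to 46 uM; carbachol (50 uM solution, stimulation buffer w/ 50 mM LiCl, pH 7.4), 30 min 37C; IP-One TR-FRET, 10 min RT; Ex 320/Em 665, 620; Hill-fit AC50.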
PNC assembly inh: perinucleolar compartment assembly inhibition. PC3M PTB-GFP, PNC prevalence imaging, 16 h; stronger effect = lower value. activity change (PNC), negative = inhibition, % at 10 µM. 140,000 compounds, 3.1% hits;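 active means readout at or below -70, meaning at least 70% loss of cells showing the perinucleolar compartment, a nuclear body marking cancer cells; inconclusive means readout between -30 and a set limit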
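Compounds are pinned in duplicate onto adhered PC3M cells stably expressing GFP-tagged PTB and incubated 16 h at 37 C. Cells are then fixed, nuclei stained with Hoechst, and PNC-positive cells counted.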
HPGD block: blocks human HPGD enzyme activity | P15428 | purified HPGD, NADH fluorescence kinetic, PGE2 substrate | Potency, µM, most hits filed as inhibitors | 150,000 compounds, 4.3% hits | AID 894
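NADH formation kinetics: reaction with 30 uM PGE2 and 1 mM NAD+ (final), 20 nM enzyme, Tris-HCl pH 8 with Tween 20, after 15 min compound preincubation at room temperature. Fluorescence change, last versus first of five reads.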
Hits are given with their value; 0 = inactive; ? = inconclusive; - = no result given; ! = a repeat was not active; [ ] = remark or other dose. Unless noted, the call rests on the fitted dose curve; in most records, active means well fitted inhibition curve with a large enough effect (not every such curve was filed as active); inconclusive means small, poorly fitted or top-dose-only effect, or another doubt; inactive means no such curve, though single readings can be large or run the other way.

SMILES | IMPase Li inh | ALDH1A1 block | ALOX12 inhib | IMPase cell inh | PNC assembly inh | HPGD block
COc1ccc(-c2n[nH]c(=S)n2-c2ccc3c(c2)OCCO3)cc1 | 0 | 0 | 0 | - | 0 | 25µM
CCOC(=O)c1c(N)n(-c2ccc(Cl)c(Cl)c2)c2nc3ccccc3nc12 | - | - | - | 0 | - | -
C=C1CCC(C2CC(=O)OC2=O)C(=O)CCC2C1CC2(C)C (stereo not drawn) | 0 | 0 | 0 | - | - | 0
CC(=O)N(C)Cc1ccc(C(=O)CCl)cc1 | 0 | 0.708µM | - | - | - | -
CC(C)NC(=O)CN1C(=O)C(=O)c2ccccc21 | 0 | 0 | 0 | 0 | ? | 0
COc1ccc2c(c1)C(=O)[C@H](OC(=O)Nc1cc(OC)c(OC)c(OC)c1)[C@@H](c1ccc(OC)c(Br)c1)O2 | 0 | 0 | - | - | - | 0
N#CC(C#N)=C1C=CC=CN1/C(=C\c1ccccc1Cl)C(=O)c1ccccc1 | 0 | ? | 0 | - | 0 | 7.9µM
Cc1cccc(/C=N/NC(=O)C2CCCNC2=O)c1 (stereo not drawn) | 0 | 0 | 0 | - | -85 | 0
FC(F)(F)c1ccccc1-c1cc(NCCN2CCOCC2)ncn1 | 0 | ? | - | - | - | -
NC(=O)C(c1ccc(Cl)cc1)c1ccc(Sc2ccc(Cl)cc2)nn1 (stereo not drawn) | 0 | 0 | 0 | 0 | -93 | 0
COC(C1CCCCC1)C(C)C(OCc1cccc(Br)c1)C(C)CO (stereo not drawn) | - | 0[13.5 µM] | - | - | - | -
CC1CCCC(NC(=O)COC(=O)Cc2ccc(Br)cc2)C1C (stereo not drawn) | 0 | 0 | - | - | - | -
C=CCNC(=O)c1ccc(C(=O)c2ccccc2)cc1 | 0 | ? | 0 | 0 | ? | 13µM
Cc1cccc(NC(=O)c2sc3cccc(Cl)c3c2Cl)c1 | - | - | - | 0 | - | -
CCn1c(C)cc(/C=C2/SC(=S)N(CC(=O)O)C2=O)c1C | 0 | 0 | - | - | - | -
COc1ccc(OC)c(C2CC(=O)N3CN(c4cccc(Cl)c4C)CSC3=C2C#N)c1 (stereo not drawn) | 0 | 3.2µM | ? | 0 | 0 | 7.9µM
COc1ccc(-c2cc(C(F)(F)F)n3nc(C(=O)N4CCCCC4)cc3n2)cc1 | 0 | ? | 0 | 0 | 0 | ?
CC1CCCN(c2nc3c(c(=O)n(C)c(=O)n3C)n2CCSc2nc3ccccc3s2)C1 (stereo not drawn) | 0 | 14.1µM | 0 | 0 | 0 | 0
CN(C)c1ccc(/C=N/NC(=O)c2nonc2N)cc1[N+](=O)[O-] | 0 | 2µM | - | - | - | -
Cn1c[n+](C)cc1-c1ccc(/C(N)=N/O)cc1 | 0 | ? | 0 | - | -80 | 0
FC(F)(F)c1ccccc1-c1cc(NCc2cccs2)ncn1 | 0 | 0 | - | - | - | -
OC(Cc1ccccc1)(Cc1ccccc1)c1ccccc1 | 0 | 0[13.5 µM] | 0[11.4 µM] | - | - | 0
COc1ccc(C(C[N+](=O)[O-])c2c(-c3ccccc3)cc3ccccn23)cc1 (stereo not drawn) | 0 | ? | ? | 0 | 0 | 28.2µM
COC(=O)C1CCN(C(c2cc(OC)c(OC)c(OC)c2)c2sc3nc(C)nn3c2O)CC1 (stereo not drawn) | 0 | 0 | 0 | 0 | ? | 0
COc1ccc(S(=O)(=O)Nc2ccc(Oc3ncccn3)c(Cl)c2)cc1 | 0 | 0 | 0 | 0 | 0 | 14µM
SMILES | IMPase Li inh | ALDH1A1 block | ALOX12 inhib | IMPase cell inh | PNC assembly inh | HPGD block
O=C(CCc1ccccc1)OCC(=O)c1ccc([N+](=O)[O-])cc1 | 0 | 8.91µM | - | - | - | -
C[C@H]1Cc2c(-c3ccccc3)nc3c(c2CO1)CN(S(=O)(=O)c1ccc(C#N)cc1)CC3 | 0 | 0[13.5 µM] | 0[11.4 µM] | - | - | 0
O=C(O)/C=C/C(=O)Nc1ccc(S(=O)(=O)N2CCCC2)cc1 | 0 | 22µM | - | - | - | -
Clc1ccc(N2CCN(c3ncnc4c3oc3ccccc34)CC2)cc1 | 10µM | ? | 0 | 0 | 0 | ?
CCCSc1cc(N2CCN(C)CC2)nc(-c2ccc(OC)cc2)n1 | 0 | ? | 0 | 0 | -81 | 0
CCn1cc(CNC(=O)/C=C/c2ccc([N+](=O)[O-])cc2)cn1 | 0 | 0 | 0 | 0 | ? | 0
COc1ccc(/C=N/NS(=O)(=O)c2ccccc2)cc1OS(=O)(=O)c1ccc(C)cc1 | 0 | 7.08µM | 0 | 0 | 0 | 0
O=c1c(-c2ccc3c(c2)OCCO3)coc2cc(O)cc(O)c12 | 0 | 16µM | ? | 0 | 0 | 28µM
C=CCn1c(SCC(=O)N2CCOCC2)nc2scc(-c3ccco3)c2c1=O | 0 | 17.8µM | 0 | 0 | 0 | 0
CN(c1cccc(NS(=O)(=O)c2cccc([N+](=O)[O-])c2)c1)S(C)(=O)=O | 0 | ? | - | - | - | -
COC(=O)N1CCC2(CC1)CCN(c1ncccn1)CC2 | 0 | 0 | 0 | - | - | 0
CCN(/N=C/C=C/c1ccccc1)c1cc(=O)n(C)c(=O)[nH]1 | 0 | 0 | 0 | 0 | ? | 0
O=C(Cc1noc2ccccc12)Nc1ccc2ccccc2c1 | 0 | 0 | 0 | 0 | 0 | 0
N#C/C(=N\Nc1ccc(F)cc1)C(=N)N1CCCCC1 | 0 | 28µM | 0 | 0 | 0 | 0
Cc1ccc(CN2C(=O)C[C@@H](NS(=O)(=O)c3ccc4ccccc4c3)C/C=C\C2c2ccc(C)cc2)cc1 (stereo partly drawn) | 0 | 22µM | 0[0.00818 µM] | - | - | 0
CCCCOc1ccc(CSCCNC(=S)Nc2ccccc2)cc1 | 0 | ? | 0 | 0 | 0 | 0
CC(C)=NO[C@@H](C)c1cn([C@@H]2COC[C@@H]2O)nn1 | - | 0[13.5 µM] | - | - | - | -
COc1ccc2nc(NC(=O)CSc3nc(C)cc(C)n3)sc2c1 | 0 | 0 | 0 | 0 | 0 | 0
CC(Cc1n[nH]c(=S)o1)c1ccccc1 (stereo not drawn) | 0 | 18µM | - | - | - | -
Cc1ccc([N+](=O)[O-])cc1S(=O)(=O)N(C)C | 0 | 32µM! | 0 | 0 | - | 0
Cc1cc(C(=O)Nn2c(C3CCCCC3)nc3ccccc3c2=O)ccc1[N+](=O)[O-] | 0 | 22µM | 0 | - | 0 | 0
N=C(N)SCc1cc(Cl)cc(Cl)c1O | 0 | 0[13.5 µM] | 0[11.4 µM] | - | - | 0
Cc1ccc(C(=O)NCc2ccccn2)c(Cl)c1 | 0 | 0 | 0 | 0 | 0 | 14.1µM
CCCOC(=O)c1ccc(NC(=O)CCOc2ccccc2)cc1 | 0 | 14µM | 0 | 0 | 0 | 0
CC1CCN(c2nc3c(c(=O)n(C)c(=O)n3C)n2CCSc2nc3ccccc3s2)CC1 | 0 | ? | 0 | 0 | 0 | 0
C=N[C@H](C(=O)N[C@@H]1C(=O)N2[C@@H]1SC(C)(C)[C@@H]2C(=O)O)c1ccccc1 | 0 | 0 | 0 | 0 | - | ?
COC(=O)c1sc(NC(=O)c2cc3c(s2)CCCC3)nc1C | 0 | 0 | 0 | 0 | 0 | 0
Cc1ccc(Cn2c(O)c(N=NC(=S)Nc3ccccc3F)c3ccccc32)cc1 | 0 | 11.2µM | - | - | - | -
COc1cc(C2CC(=O)n3c(nc4ccccc43)S2)cc(OC)c1OC (stereo not drawn) | 0 | ? | 0 | 0 | -98 | 0
N#Cc1cccc(-c2nc(Nc3ccccc3)c3ccccc3n2)c1 | ? | ? | 0 | - | - | 0
